Test systems include HCT-15 colon; HT29 colon; SNB-75 CNS; SNB-19 CNS; U251 CNS; PC-3 prostate; SK-MEL-5 melanoma; UACC-62 melanoma; LOX IMVI melanoma; SK-MEL-28 melanoma.
Holding throughout (test): NCI-60 one-dose screen, 48 h (100 = growth as untreated, 0 = no growth, -100 = all killed)
What all share (conditions): 10 µM unless noted

This note sets out measurements from PubChem BioAssay (NCI).

About 83,000 compounds went through this panel and 20% of them were active in at least one assay; those are over-represented in the sample as a whole.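 A percent growth of 40 corresponds to 60% growth inhibition; 0 means no net growth; -100 means all cells died. Active threshold: below 10.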 Unmarked numbers belong to inactive results. Calls of active or inactive are those of the source.

Regarding `Oc1ccc(-c2nc3ccc4[nH]ncc4c3c3c2CCCC3)c(F)c1`, the growth was 15.8% with HCT-15 colon; 42.5% in the assay with HT29 colon; 17% in the assay with SNB-75 CNS; 60.5% in the assay with SNB-19 CNS; 38.3% in the assay with U251 CNS; 33.8% with PC-3 prostate. The growth in the assay on SK-MEL-5 melanoma was 3.31% (active); with UACC-62 melanoma it was 11.7%; in the assay on LOX IMVI melanoma it was 27.8%; with SK-MEL-28 melanoma, 17.5%.
As for `COCCn1cc(-c2nc(-c3cc4cccnc4n3C)cs2)c2ccccc21`, the growth was 21.5% in the assay on HCT-15 colon; 12.9% in the assay with HT29 colon; 61.3% in the assay on SNB-75 CNS; 63.5% with SNB-19 CNS; 33.3% in the assay with U251 CNS; 27.5% in the assay on PC-3 prostate. Further, the growth in the assay on SK-MEL-5 melanoma is 2.5% (active); with UACC-62 melanoma, 46.2%; with LOX IMVI melanoma it was 38.7%; in the assay on SK-MEL-28 melanoma, 73.1%.
Regarding `O=C(NCCN1CCOCC1)OCc1ccc2c(Cl)cc(Cl)c(O)c2n1`, the growth is 19.5% in the assay on HCT-15 colon; 108% with HT29 colon; 71.2% with SNB-75 CNS; 59% with SNB-19 CNS; 44.6% in the assay with U251 CNS; 60% with PC-3 prostate. In addition, the growth was 53.8% in the assay on SK-MEL-5 melanoma, 59.7% in the assay on UACC-62 melanoma, 51% in the assay on LOX IMVI melanoma and 71.6% with SK-MEL-28 melanoma.
Turning to `O=C1OCC2=C1C(c1ccccc1)c1cc3c(cc1N2CCO)OCCO3` (stereo not given), the growth with HCT-15 colon is 7.18% (active); in the assay on HT29 colon, -35.9% (active); with SNB-75 CNS it was -11.2% (active); in the assay on SNB-19 CNS, 12.8%; in the assay on U251 CNS, 7.86% (active); with PC-3 prostate, 17.3%. For the same molecule, the growth was 4.37% (active) in the assay with SK-MEL-5 melanoma, 14.5% in the assay on UACC-62 melanoma, 34.6% in the assay with LOX IMVI melanoma and 32.6% with SK-MEL-28 melanoma.
Consider `COC(=O)/C(CCC=C(C)C)=C1\[C@@H](OC(C)=O)C[C@@]2(C)[C@H]1C/C(=N/O)[C@H]1[C@@]3(C)CC/C(=N\O)[C@@H](C)[C@@H]3CC[C@@]12C`, for which the growth is 88.4% in the assay on HCT-15 colon; 107% in the assay on HT29 colon; 86.9% with SNB-75 CNS; 88.9% in the assay with SNB-19 CNS; 91.5% in the assay on U251 CNS; 70.9% in the assay on PC-3 prostate. Besides, the growth was 98.9% in the assay on SK-MEL-5 melanoma, 93.7% with UACC-62 melanoma, 78.1% in the assay with LOX IMVI melanoma and 111% with SK-MEL-28 melanoma.
As for `C=C1C(=O)O[C@H]2[C@H]1CC/C(CNC(=O)Cc1c[nH]c3ccccc13)=C\CC[C@@]1(C)O[C@@H]21`, the growth is 15.6% with HCT-15 colon; 1.86% (active) with HT29 colon; 73.9% in the assay on SNB-75 CNS; 57.5% in the assay with SNB-19 CNS; 43.9% in the assay with U251 CNS; 49.9% with PC-3 prostate. Further, the growth was 42.1% with SK-MEL-5 melanoma, -23.5% (active) with UACC-62 melanoma, -75.3% (active) in the assay on LOX IMVI melanoma and -29.9% (active) in the assay on SK-MEL-28 melanoma.
On to `CN(C)CCn1c(=O)c2ccccc2n2nc3ccccc3c12`, for which the growth in the assay with HCT-15 colon is 84.1%; in the assay with HT29 colon, 78.9%; in the assay on SNB-75 CNS, 93.5%; in the assay on SNB-19 CNS, 78.1%; in the assay on U251 CNS, 88.8%; in the assay on PC-3 prostate, 99.3%. The growth in the assay on SK-MEL-5 melanoma was 87.2%; in the assay with UACC-62 melanoma it was 72.7%; with LOX IMVI melanoma, 56.4%; with SK-MEL-28 melanoma, 116%.
`Nc1nc2ccccc2c2c(=O)c3cc(Cl)ccc3sc12`: the growth in the assay on HCT-15 colon was 96.8%; with HT29 colon, 102%; with SNB-75 CNS, 91.2%; in the assay with SNB-19 CNS it was 96.1%; in the assay on U251 CNS it was 98.5%; in the assay with PC-3 prostate it was 90.7%. Moreover, the growth with SK-MEL-5 melanoma is 96.5%; in the assay on UACC-62 melanoma it was 93.4%; in the assay on LOX IMVI melanoma it was 103%; with SK-MEL-28 melanoma it was 109%.
In the case of `CC(=O)N1N=C(c2ccc(Nc3nc(Nc4ccc(F)cc4)nc(Nc4ccc(F)cc4)n3)cc2)CC1c1ccc(N(C)C)cc1` (stereo not given), the growth with HCT-15 colon was 46.9%; in the assay with HT29 colon it was 50.7%; in the assay on SNB-75 CNS, 62.7%; in the assay with SNB-19 CNS it was 66.2%; with U251 CNS, 49.8%; in the assay with PC-3 prostate, 32.8%. The growth in the assay on SK-MEL-5 melanoma is 29.3%; with UACC-62 melanoma it was 57%; in the assay with LOX IMVI melanoma, 52.5%; in the assay on SK-MEL-28 melanoma it was 64.2%.
For the molecule `COc1ccc2c(c1)oc1c(C)c3c(c(C)c12)C(=O)N(CCOS(C)(=O)=O)C3=O`, the growth in the assay on HCT-15 colon was 102%; with HT29 colon, 101%; in the assay with SNB-75 CNS it was 103%; in the assay on SNB-19 CNS, 95.4%; in the assay with U251 CNS, 108%; in the assay on PC-3 prostate, 96.5%. For the same molecule, the growth is 101% in the assay with SK-MEL-5 melanoma, 87.8% in the assay with UACC-62 melanoma, 90.3% with LOX IMVI melanoma and 102% in the assay on SK-MEL-28 melanoma.
On to `NS(=O)(=O)c1ccc(C(=O)NN2C(=O)c3ccccc3C2=O)cc1`, for which the growth is 107% in the assay with HCT-15 colon; 111% in the assay on HT29 colon; 74.8% with SNB-75 CNS; 102% in the assay on SNB-19 CNS; 106% in the assay with U251 CNS; 105% in the assay on PC-3 prostate. In addition, the growth with SK-MEL-5 melanoma is 103%; with UACC-62 melanoma, 102%; in the assay with LOX IMVI melanoma, 103%; in the assay with SK-MEL-28 melanoma, 113%.
With `Nc1cc(Br)cc2c1[nH]c(=O)c1ccccc12`, the growth in the assay with HCT-15 colon is 110%; with HT29 colon, 114%; with SNB-75 CNS, 81.7%; in the assay with SNB-19 CNS, 102%; in the assay with U251 CNS, 90.7%; in the assay with PC-3 prostate, 89.6%. Further, the growth in the assay on SK-MEL-5 melanoma is 96.5%; in the assay on UACC-62 melanoma, 100%; in the assay with LOX IMVI melanoma, 95.5%; with SK-MEL-28 melanoma, 101%.
Regarding `CCn1cc(C(=O)O)c(=O)c2cc(F)c(N3CCN(CC(=O)Nc4ccccc4)C(C)C3)c(F)c21` (stereo not given), the growth with HCT-15 colon was 101%; in the assay with HT29 colon, 108%; with SNB-75 CNS it was 86.1%; in the assay on SNB-19 CNS, 99.1%; with U251 CNS, 102%; in the assay on PC-3 prostate, 93.2%. Besides, the growth with SK-MEL-5 melanoma was 99.2%; in the assay with UACC-62 melanoma, 78.2%; in the assay on LOX IMVI melanoma it was 88.5%; with SK-MEL-28 melanoma, 97%.
